Consider 23 compounds from PubChem BioAssay (NCATS).

In one experiment the test system is CRL-7250. In words: Cytotoxic Profiling of Annotated Libraries Using Quantitative High-Throughput Screening (AID 1296008). As to max response: % is scaled to controls: 0 for no effect and ±100 for the full control effect. To be noted: Five cell lines viability, CellTiter-Glo ATP luminescence, 48-72 h; max response: stronger effect = lower value. A digest of the protocol: (§1)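 Cells exposed to compounds for 48 or 72 hr at 37 degrees Celsius. Viability read as ATP-coupled luminescence with CellTiter-Glo after 10 min at room temperature.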

The test system of experiment [1] is HaCat. The experiment is described as above. The following applies: Five cell lines viability, CellTiter-Glo ATP luminescence, 48-72 h; max response: stronger effect = lower value. The procedure, abridged: as §1
The next experiment has as its system NIH3T3. Described as above. The following applies: Five cell lines viability, CellTiter-Glo ATP luminescence, 48-72 h; max response: stronger effect = lower value. The procedure, abridged: as §1
Experiment [2] deals with HACAT. In words: qHTS assay to identify novel small-molecules to repurpose for Merkel cell carcinoma treatment (AID 1296009). To be noted: MCC and control cell lines, CellTiter-Glo viability, 72 h; at 44.8 µM (top of the series) unless noted. A digest of the protocol:
(§2)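 Dose-response viability screen; 72 hr exposure at 37 degree celsius; CellTiter-Glo added, 10 min room temperature, luminescence read; RLUs scaled between no-cell and DMSO wells.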

For another experiment, the system named is MCC-13. The experiment is described as above. To be noted: MCC and control cell lines, CellTiter-Glo viability, 72 h; series mostly up to 46 µM. A digest of the protocol: as §2
The subject of the next experiment is PC26. The experiment is described as follows: qHTS profiling for inhibitors of Plasmodium falciparum proliferation (AID 504749). The following applies: P. falciparum in erythrocytes, SYBR Green DNA, 72 h; series mostly up to 28.7 µM. The procedure, abridged:
(§3)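 Each compound contacts P. falciparum-infected red blood cells for 72 h at 37 C; lysis buffer (Tris, EDTA, saponin, Triton X, SYBR Green I) is added and fluorescence measured next morning; values normalized to controls.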

Another experiment deals with W2. The experiment is described as above. The following applies: P. falciparum in erythrocytes, SYBR Green DNA, 72 h; series mostly up to 28.7 µM. A digest of the protocol: as §3
For the next experiment, the system named is HEK293. The experiment is described as follows: Cytotoxic Profiling of Annotated Libraries Using Quantitative High-Throughput Screening (AID 1296008). As to max response: % is scaled to controls: 0 for no effect and ±100 for the full control effect. The following applies: Five cell lines viability, CellTiter-Glo ATP luminescence, 48-72 h; max response: stronger effect = lower value. The procedure, abridged:
as §1

The subject of the next experiment is MCC-26. In words: qHTS assay to identify novel small-molecules to repurpose for Merkel cell carcinoma treatment (AID 1296009). To be noted: MCC and control cell lines, CellTiter-Glo viability, 72 h; series mostly up to 46 µM. The procedure, abridged:
as §2

The next experiment has as its system KB-3-1. In words: Cytotoxic Profiling of Annotated Libraries Using Quantitative High-Throughput Screening (AID 1296008). As to max response: % is scaled to controls: 0 for no effect and ±100 for the full control effect. The following applies: Five cell lines viability, CellTiter-Glo ATP luminescence, 48-72 h; max response: stronger effect = lower value. A digest of the protocol: as §1
For a further experiment, the system named is P93_24. In words: qHTS profiling for inhibitors of Plasmodium falciparum proliferation (AID 504749). The following applies: P. falciparum in erythrocytes, SYBR Green DNA, 72 h; series mostly up to 28.7 µM. The procedure, abridged: as §3
The next experiment deals with P94_40. The experiment is described as above. The following applies: P. falciparum in erythrocytes, SYBR Green DNA, 72 h; series mostly up to 28.7 µM. The procedure, abridged:
as §3

The next experiment deals with PAD. The experiment is described as above. To be noted: P. falciparum in erythrocytes, SYBR Green DNA, 72 h; series mostly up to 28.7 µM. A digest of the protocol:
as §3

For another experiment, the system named is PC15. The description is as above. The following applies: P. falciparum in erythrocytes, SYBR Green DNA, 72 h; series mostly up to 28.7 µM. The procedure, abridged: as §3
The subject of another experiment is PC49. The experiment is described as above. To be noted: P. falciparum in erythrocytes, SYBR Green DNA, 72 h; series mostly up to 28.7 µM. A digest of the protocol:
as §3

The subject of the next experiment is SC27B. The experiment is described as above. The following applies: P. falciparum in erythrocytes, SYBR Green DNA, 72 h; series mostly up to 28.7 µM. The procedure, abridged: as §3
In a further experiment the test system is TAB109. The description is as above. To be noted: P. falciparum in erythrocytes, SYBR Green DNA, 72 h; series mostly up to 28.7 µM. The procedure, abridged: as §3
The next experiment concerns TAB165. Described as above. To be noted: P. falciparum in erythrocytes, SYBR Green DNA, 72 h; series mostly up to 28.7 µM. The procedure, abridged:
as §3

For another experiment, the system named is TAB113. The description is as above. The following applies: P. falciparum in erythrocytes, SYBR Green DNA, 72 h; series mostly up to 28.7 µM. A digest of the protocol:
as §3

Several values for one entry are separate records, joined by “and”; a condition that tells them apart may be missing. Identical values can stand only once. Results filed as inconclusive are left out. Values without a mark were called inactive. Activity calls are given as the source filed them. Calls follow the shape of the dose curve; as a rule, active = well fitted inhibition curve with a large enough effect; inconclusive = small, poorly fitted or top-dose-only effect; inactive = flat fitted curve, though single readings scatter.
Also: nearly all actives have a fitted effect of over 60% in size.
Potency is read from the fitted curve at half-maximal effect.

Regarding `Cc1cccc(Nc2nc(-c3ccncc3)cs2)c1`, in the experiment on CRL-7250, the max response was -0.257%. The outcome in the experiment with HaCat [1] and in the experiment with HACAT [2] was inactive. The Potency with NIH3T3 was 11.8 µM (active) and 7.31 µM (active). Besides, the Potency entry with MCC-13 was “inactive”.
In the case of `COCCCCC(=NOCCN)c1ccc(C(F)(F)F)cc1`, the Potency is 6.75 µM (active) in the experiment on PC26 and 2.69 µM (active) in the experiment on W2.
With `CC(C)n1cnc2c(NCCCCCCNC(=O)OC(C)(C)C)nc(NCCO)nc21`, the Potency with HEK293 is 14.8 µM (active). Further, the max response in the experiment with HaCat [1] was -3.35%. The Potency result with MCC-13 and in the experiment with MCC-26 was “inactive” each time.
In the case of `CNC1CCC(N(Cc2cccc(-c3ccncc3)c2)C(=O)c2sc3c(F)ccc(F)c3c2Cl)CC1` (centres undefined), in the experiment with HEK293, the Potency was 13.2 µM (active) and 13 µM (active). For the same compound, the call in the experiment on HaCat [1] and in the experiment with HACAT [2] was inactive. Besides, the Potency result in the experiment on MCC-13 and in the experiment on MCC-26 was “inactive” each time.
For `CNC(=O)c1ccccc1Sc1ccc2c(C=Cc3ccccn3)n[nH]c2c1`, the Potency was 14.8 µM (active) in the experiment with HEK293 and 3.72 µM (active) in the experiment on NIH3T3. Also, in the experiment with MCC-26, the Potency result was “inactive”.
Take `Clc1ccc(C(c2ccc(Cl)cc2)n2cc[n+](CC(OCc3ccc(Cl)cc3Cl)c3ccc(Cl)cc3Cl)c2)cc1` (centres undefined): the Potency is 14.8 µM (active) in the experiment on HEK293 and 18.7 µM (active) in the experiment on KB-3-1. The Potency result in the experiment with MCC-13 and in the experiment on MCC-26 was “inactive” in each case.
With `CC1(C)CCC2=C(O1)c1ccccc1C(=O)C2=O`, the compound was called inactive in the experiment on HaCat [1] and in the experiment with HACAT [2]. Besides, the max response in the experiment on KB-3-1 is 7.27%.
On to `O=C(O)c1ccc(-c2cc3cccnc3c(-c3ccc4nonc4c3)n2)cc1`, for which the Potency in the experiment with HEK293 is 14.8 µM (active). Also, the compound was called inactive in the experiment on HaCat [1] and in the experiment with HACAT [2]. Further, the Potency entry with MCC-13 and in the experiment on MCC-26 was “inactive” in each case.
Consider `CC(=NNC(=S)N1CCC1)c1ccccn1`, for which the Potency with HEK293 was 0.0042 µM (active); in the experiment with NIH3T3 it was 0.0187 µM (active); in the experiment on MCC-13, 0.0743 µM (active); in the experiment with MCC-26 it was 0.418 µM (active).
Take `CCCCCN(C)CCC(O)(P(=O)(O)O)P(=O)(O)O`: the compound was called inactive in the experiment on P93_24, in the experiment with PAD, in the experiment with PC15, with PC49 and in the experiment with TAB109. Besides, the Potency entry in the experiment with P94_40, in the experiment with PC26, in the experiment with SC27B, with TAB165, with W2 and with MCC-13 was “inactive” in each case. For the same compound, the Potency entry in the experiment with MCC-26 was “inactive”.
Consider `Nc1nc(F)nc2c1ncn2[C@@H]1O[C@H](COP(=O)(O)O)[C@@H](O)[C@H]1O`, for which the max response in the experiment on HEK293 is -8.85%. The compound was called inactive with KB-3-1. Besides, the Potency result in the experiment with MCC-26 was “inactive”.
Regarding `CC(C)=CC[C@@H](O)C1=CC(=O)c2c(O)ccc(O)c2C1=O`, the compound was called inactive with HaCat [1] and in the experiment with HACAT [2]. Moreover, the max response in the experiment on KB-3-1 was 6.3%; with NIH3T3, 4.11%. The Potency entry with MCC-13 was “inactive”.
Regarding `NC(=O)c1cccc2[nH]c(-c3ccc([C@H]4CCCN4)cc3F)nc12`, the max response in the experiment on KB-3-1 is -3.95%; in the experiment on NIH3T3, 0.71%. In addition, the Potency entry in the experiment with MCC-13 and in the experiment with MCC-26 was “inactive” throughout.
For `c1ccc2c(-c3cnn4cc(-c5ccc(N6CCNCC6)cc5)cnc34)ccnc2c1`, the Potency is 3.32 µM (active) in the experiment with KB-3-1, 10.5 µM (active) in the experiment with MCC-13 and 8.33 µM (active) in the experiment on MCC-26. The max response in the experiment with NIH3T3 is -102%.
Consider `NS(=O)(=O)c1ccc(NC2=CC(=O)c3ccccc3C2=O)cc1`, for which the call in the experiment with HaCat [1] and in the experiment on HACAT [2] was inactive. Moreover, the max response was 7.69% in the experiment with KB-3-1 and -17.3% with NIH3T3. In the experiment on MCC-26, the Potency result is “inactive”.
Consider `COCCOC(=O)C1=C(C)NC2=C(C(=O)CC(c3ccccc3OC)C2)C1c1cccc(O)c1` (centres undefined), for which the max response in the experiment on HaCat [1] was -1.34%; with KB-3-1 it was -11.3%. Moreover, the Potency entry in the experiment with MCC-13 and in the experiment with MCC-26 was “inactive” each time.
In the case of `COc1cccc2c1CCCC2CCCN1CCN(C2CCCCC2)CC1` (centres undefined), the Potency in the experiment with HEK293 was 14.8 µM (active). Besides, the max response with HaCat [1] was -16.8%. For the same compound, the Potency result in the experiment with MCC-13 and in the experiment with MCC-26 was “inactive” throughout.
As for `COc1ccc(Cc2nccc3cc(OC)c(OC)cc23)cc1OC`, the Potency entry in the experiment on P94_40, with SC27B, in the experiment with TAB113, with TAB165 and in the experiment on W2 was “inactive” in each case. In addition, the compound was classed as inactive in the experiment on PAD, with PC15, with PC49 and with TAB109.
As to `CC(C)OC(=O)CCCC=CC[C@@H]1[C@H](C=C[C@@H](O)COc2cccc(C(F)(F)F)c2)[C@H](O)C[C@@H]1O`, in the experiment with HEK293, the Potency is 11.8 µM (active). Moreover, the Potency entry in the experiment with MCC-26 was “inactive”.
Take `COc1ccc(-c2oc3c(CC=C(C)C)c(OC4O[C@H](CO)[C@@H](O)[C@H](O)[C@@H]4O)cc(O)c3c(=O)c2OC2O[C@@H](C)[C@H](O)[C@@H](O)[C@@H]2O)cc1` (some centres undefined): in the experiment with HEK293, the Potency was 18.7 µM (active). Further, the max response with NIH3T3 is -16.5%. In addition, the Potency result with MCC-13 and in the experiment on MCC-26 was “inactive” throughout.
Consider `C[C@H](NC(=O)C(=O)Nc1ccccc1C(C)(C)C)C(=O)N[C@@H](CC(=O)O)C(=O)COc1c(F)c(F)cc(F)c1F`, for which the compound was classed as inactive with HaCat [1], in the experiment on KB-3-1, with NIH3T3 and in the experiment with HACAT [2]. In the experiment with MCC-26, the Potency result was “inactive”.
`O=c1[nH]cnc2c1ncn2[C@H]1CC[C@@H](CO)O1`: the Potency result in the experiment with P94_40, in the experiment on PC26 and in the experiment with SC27B was “inactive” in each case. In addition, the compound was called inactive with PAD, in the experiment on PC15, in the experiment on PC49 and with TAB109. Besides, in the experiment with W2, the Potency was 13.5 µM (active).
Turning to `CC[C@@H]1C=C(C)C[C@H](C)C[C@H](OC)[C@H]2O[C@@](O)(C(=O)C(=O)N3CCCC[C@@H]3C(=O)O[C@H](C(C)=C[C@@H]3CC[C@H](Cl)[C@H](OC)C3)[C@H](C)[C@@H](O)CC1=O)[C@H](C)C[C@H]2OC`, the Potency in the experiment with HEK293 was 16.6 µM (active). The call in the experiment with KB-3-1 was inactive. Further, the max response in the experiment with NIH3T3 is -7.01%. In addition, the Potency entry in the experiment on MCC-13 and with MCC-26 was “inactive” each time.
